Hits are enriched below; roughly 2.3% of the tested compounds scored in any of these assays.
FBPA coupling cs – inhibits coupling enzyme system, counter-screen for aldolase hits. coupling enzyme system counterscreen, AmpLite Red fluorescence. activity change, negative = inhibition, % at 58.2 µM, hits read low. 0.67% of 290,000 active; in the data active = activity change below about -30%
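Activity here indicates interference with the coupling reaction, not aldolase inhibition. Compounds at 57.5 uM final met coupling enzymes for 10 min at RT; substrate and AmpLite Red detection followed, with a 525/598 nm fluorescence read after 20 min.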
Tau fluor counter – counter-screen for tau fibril formation inhibitors | 0.93% of 280,000 active | tau K18 P301L Alexa594 fluorescence, heparin fibrillization | Potency, µM (doses to about 57.7 µM), without a hit: at the top dose activity change, negative = decrease | AID 1463; also: potency is read from the fitted curve at half-maximal effect; nearly all actives have a fitted effect of over 55% in size
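Human K18 P301L tau (15 uM unlabeled plus 0.24 uM Alexa 594-labeled, final) in 100 mM sodium acetate pH 7 was mixed with compound and 20 uM heparin and incubated 6 hr at 37 C.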
USP1 inh – USP1/UAF1 (human) deubiquitinase inhibition. recombinant USP1/UAF1, Ub-Rhodamine cleavage fluorescence. Potency, µM (titrated, usually from 57.1 µM), for inactives: at the highest dose activity change, negative = inhibition, hits mostly inhibitors. AID 743255. 0.23% of 390,000 active. O94782; also: potency is read from the fitted curve at half-maximal effect; nearly all actives have a fitted effect of over 60% in size
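High-throughput fluorogenic screen: 1nM USP1/UAF1 complex, Ub-Rho substrate 150nM final, 50mM HEPES pH 7.8 with 0.5mM EDTA, 0.1 mg/ml BSA, 1mM TCEP and 0.01% Tween-20.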
Tau fibril FP – tau fibrillization inhibition (FP). P10636. K18 P301L tau heparin fibrillization, Alexa594 FP, 6 h. Potency, µM (doses to about 57.7 µM), without a hit: at the highest dose activity, negative = inhibition, actives largely listed as inhibitors. 0.39% of 280,000 active; also: potency is read from the fitted curve at half-maximal effect; nearly all actives have a fitted effect of over 55% in size
Target sequence (P10636 561-689 P618L limits assumed): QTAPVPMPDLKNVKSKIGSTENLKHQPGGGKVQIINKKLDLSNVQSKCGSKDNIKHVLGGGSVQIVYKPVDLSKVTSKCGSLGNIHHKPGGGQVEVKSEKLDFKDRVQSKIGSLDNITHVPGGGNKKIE
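Steps: dispense K18 P301L tau (15 uM plus 0.24 uM Alexa 594 tracer, final) in pH 7 sodium acetate; add compound; add heparin (20 uM final); incubate 6 hr, 37 C; add ThT (30 uM final); after 1 hr ambient, read FP.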
Tau fibril ThT – blocks human tau fibril formation measured by thioflavin T; P10636; recombinant tau K18 P301L (four-repeat tau fragment), heparin-induced fibrillization, ThT fluorescence; Potency, µM (series often up to 57.4 µM), for inactives: top-dose activity, negative = inhibition, most hits filed as inhibitors; 2.1% of 270,000 active; also: potency is read from the fitted curve at half-maximal effect; nearly all actives have a fitted effect of over 55% in size
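Recombinant human tau K18 fragment […] carrying P301L, 15 uM unlabeled plus 0.24 uM Alexa 594-labeled, was fibrillized with 20 uM heparin in 100 mM sodium acetate pH 7 for 6 hr at 37 C; 30 uM ThT fluorescence read after 1 hr.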
* = called active by the depositor; ? = inconclusive; nt = not tested or not shown; ! = a repeat was not active; [ ] = remark or other dose. Unless noted, calls follow the shape of the dose curve; as a rule, active = well fitted curve in the direction sought with a large enough effect; inconclusive = small, poorly fitted or top-dose-only effect, or another doubt; inactive = no such curve, though single readings can be large; an effect the other way counts as inactive or inconclusive. % is scaled to controls: 0 for no effect and ±100 for the full control effect.

SMILES	FBPA coupling cs	Tau fluor counter	USP1 inh	Tau fibril FP	Tau fibril ThT
O=C(CSc1nc(-c2cccs2)nc2cc(=O)[nH]n12)Nc1ccc(F)cc1	nt	-5.4%	-9.9%	-3.2%	?
CCOc1ccc(N2CC(c3nc4ccccc4n3CCC3CCCCC3)CC2=O)cc1 (centres undefined)	nt	-9.6%	-30.6%	-4.2%	?
CC(C)(C)c1ccc(C(=O)Nc2ccc3nc(SCC(=O)N4CCCC4)sc3c2)cc1	nt	?	-2.5%	-8.0%	?
O=C1NC(=O)C(=C/C=C/c2coc3ccc(Br)cc3c2=O)C(=O)N1	6.0	-19.6%	nt	?	7.94µM*
COc1nnc(-c2ccc(N3CCCCC3)c(NC(=O)c3ccccc3)c2)c2ccccc12	nt	-18.5%	-31.2%	-9.9%	?
O=C1NC(=O)N(c2ccccc2)C(=O)/C1=C\c1ccc([N+](=O)[O-])o1	-5.6	?	nt	?	17.8µM*
CC1=C2C(=COC(C)C2C)C(=O)C(C(=O)O)=C1O (centres undefined)	-35.5*	-15.8%	nt	-4.1%	?
CCCCOc1ccc(C(=O)NCCc2csc(-c3ccc(OC)cc3)n2)cc1	nt	-12.7%	3.3%	-0.1%	?
C=CCn1c(-c2ccc([N+](=O)[O-])cc2)n[nH]c1=S	4.5	-3.9%	3.5%	-1.5%	?
COc1ccc(-n2[nH]c3c4c(ncc3c2=O)CCCCC4)cc1	2.5	-17.2%	nt	?	?
CCOc1ccc(CCNC(=O)c2ccc(-n3c(C)cc4c3CCCC4)cc2)cc1OCC	nt	-15.7%	-18.0%	-12.0%	?
CN1C(=O)NC(=O)/C(=C/c2ccc([N+](=O)[O-])o2)C1=O	-10.3	-28.6%	-26.3%	?	12.6µM*
CC[C@]1(O)CC(O[C@@H]2CC(N(C)C)C(O)C(C)O2)c2c(cc3c(c2O)C(=O)c2c(O)cccc2C3=O)C1C(=O)OC (some centres undefined)	-25.4	?	nt	4.0%	8.91µM*
CC(N)C(O)c1ccc(O)c(O)c1 (centres undefined)	-4.1	?	nt	?	7.94µM*!
O=[N+]([O-])c1ccc(N2CCCCCC2)c2nonc12	5.2	nt	28.2µM*	nt	nt
CC(C)[C@@]1(NC(=O)[C@H]2CC3c4cccc5[nH]cc(c45)C[C@H]3N(C)C2)O[C@@]2(O)C3CCCN3C(=O)[C@@H](Cc3ccccc3)N2C1=O (some centres undefined)	nt	2.51µM*[quencher]	nt	?	?
CN1C[C@H](C(=O)N[C@]2(C)O[C@@]3(O)C4CCCN4C(=O)[C@H](Cc4ccccc4)N3C2=O)C[C@@H]2c3cccc4[nH]cc(c34)C[C@H]21 (some centres undefined)	-0.9	12.6µM*[quencher]	nt	3.5%	?
COc1ccc2c(c1)/C(=C/c1cnc[nH]1)C(=O)N2	0.0	-17.9%	-29.7%	7.5%	14.1µM*
Cc1ccc(C)c(N2CCN(C(=O)C3CCN(Cc4nc(-c5cccc(Cl)c5)oc4C)CC3)CC2)c1	nt	-27.2%	11.3%	-10.2%	?
CC1=CC(=O)c2c(O)cccc2C1=O	-47.6*	2.24µM*[quencher]	nt	3.16µM*	2.51µM*
O=C(Nc1ccc2oc(-c3cccnc3)nc2c1)c1ccc(-c2cccc(Cl)c2)o1	nt	-14.9%	1.8%	-8.1%	?
Cc1ccccc1-n1c(O)c(/C=C/C=Nc2ccccc2)c(=O)[nH]c1=O	-2.6	-4.4%	31.6µM*	-6.9%	?
COc1ccc(OC)c(N=Cc2c(O)n(Cc3ccccc3)c(=S)[nH]c2=O)c1	-20.0	-18.0%	28.2µM*	1.9%	-14.2%
CC(C)CCCC1(C)C=Cc2c(O)c3c(c(CCC(C)C)c2O1)OC12C(CC4CC1C(C)(C)OC2(CCC(C)C(=O)O)C4O)C3=O (centres undefined)	-0.1	-3.6%	nt	-7.3%	?
CNC(=O)Oc1cccc(-c2cn3cc(OC(=O)NC)ccc3n2)c1	-5.5	?	-16.2%	-11.9%	14.1µM*
SMILES	FBPA coupling cs	Tau fluor counter	USP1 inh	Tau fibril FP	Tau fibril ThT
COc1cc(CN2CCc3nc(N4CCN(c5ccccn5)CC4)ncc3C2)cc(OC)c1OC	nt	-3.6%	-18.1%	-0.3%	?
O=C(Nc1ccc(Oc2ccccc2)cc1)c1ccc(F)c(S(=O)(=O)N2CCN(c3cccc(Cl)c3)CC2)c1	nt	-0.5%	-17.3%	?	3.6%
CN1CCc2nc(N)c(C#N)c(-c3ccccc3)c2C1	-1.7	-13.9%	-20.7%	-5.0%	?
CCC(C)NC(=O)c1c(N)n(CCCOC)c2nc3ccccc3nc12 (centres undefined)	-34.2*	?	31.6µM*	0.9%	?
COc1ccc(/C=C/c2nc(-c3ccccc3O)n(-c3ccccc3)n2)cc1OC	nt	?	?	?	-15.2%
CN1C(=O)C(=Cc2sc(=O)n(-c3ccccc3)c2N2CCCCC2)C(=O)N(C)C1=O	-7.2	-15.9%	?	-16.1%	25.1µM*
CC[C@@]1(O)CC(O)c2c(cc3c(c2O)C(=O)c2c(O)ccc(O)c2C3=O)C1C(=O)OC (some centres undefined)	-15.6	-26.7%	nt	-14.3%	7.94µM*
CN(C)C1C(=O)C(C(N)=O)=C(O)[C@@]2(O)C(=O)C3=C(O)c4c(O)cccc4[C@@](C)(O)C3[C@H](O)C12 (some centres undefined)	-10.0	?	nt	?	7.08µM*
CCCCn1c(NC(=O)c2ccco2)c(C(=O)OCC)c2nc3ccccc3nc21	-45.6*	-26.0%	25.1µM*	15.8µM*	12.6µM*
COc1cc2c(cc1OC)-c1c3c(cc4c1[C@@H](C2)N(C)CC4)OCO3	-29.5	-26.7%	?	-4.0%	?
Oc1cc(O)c2c(c1)OC(c1cc(O)c(O)c(O)c1)C(O)C2 (centres undefined)	-19.2	?	nt	?	25.1µM*
CN1CCc2cc3c(c4c2[C@H]1Cc1ccccc1-4)OCO3	-33.4*	nt	nt	nt	nt
COC[C@H]1OC(=O)c2coc3c2[C@@]1(C)C1=C(C3=O)C2CCC(=O)[C@@]2(C)C[C@H]1OC(C)=O (some centres undefined)	-20.5	?	nt	?	17.8µM*!
O=c1[nH]c(=O)n(-c2ccccc2)c(O)c1/C=C/C=Nc1ccccc1	-2.5	-5.0%	?	7.9%	-2.7%
Cc1ccc(/C=C2/C(=O)NC(=O)N(C)C2=O)cc1	-0.9	-2.6%	1.4%	-16.3%	?
CC(C)(C)OC(=O)N1CC[C@H]1COc1cnc[c]([Sn]([CH3])([CH3])[CH3])c1	1.8	-6.5%[11.6 µM]	nt	0.1%[11.6 µM]	-3.2%[11.5 µM]
COc1ccc(Cn2c(O)c(/C=N/NC(=O)c3ccccc3O)c(=O)[nH]c2=O)cc1	1.0	?	-10.8%	1.7%	22.4µM*
COc1cccc(NC(=O)C2CCN(S(=O)(=O)c3cc(-c4noc(C)n4)ccc3C)CC2)c1	nt	-28.6%	-7.6%	?	10.8%
COC[C@H]1OC(=O)c2coc3c2[C@@]1(C)C1=C(C3=O)[C@H]2CCC(=O)[C@@]2(C)C[C@H]1OC(C)=O	-27.4	?	nt	28.2µM*	14.1µM*
O=C(OC1Cc2c(O)cc(O)cc2OC1c1cc(O)c(O)c(O)c1)c1cc(O)c(O)c(O)c1 (centres undefined)	-13.8	6.31µM*[quencher]	nt	17.8µM*	6.31µM*
